Luciferase inh = blocks purified firefly luciferase enzyme activity; Potency, µM (series often up to 115 µM), most hits filed as inhibitors; P08659; purified P. pyralis luciferase, luminescence, biochemical; 76,000 tested, 2.5% active; also: % is scaled to controls: 0 for no effect and ±100 for the full control effect; nearly all actives have a fitted effect of over 65% in size
Target sequence (P08659 whole entry, looked up): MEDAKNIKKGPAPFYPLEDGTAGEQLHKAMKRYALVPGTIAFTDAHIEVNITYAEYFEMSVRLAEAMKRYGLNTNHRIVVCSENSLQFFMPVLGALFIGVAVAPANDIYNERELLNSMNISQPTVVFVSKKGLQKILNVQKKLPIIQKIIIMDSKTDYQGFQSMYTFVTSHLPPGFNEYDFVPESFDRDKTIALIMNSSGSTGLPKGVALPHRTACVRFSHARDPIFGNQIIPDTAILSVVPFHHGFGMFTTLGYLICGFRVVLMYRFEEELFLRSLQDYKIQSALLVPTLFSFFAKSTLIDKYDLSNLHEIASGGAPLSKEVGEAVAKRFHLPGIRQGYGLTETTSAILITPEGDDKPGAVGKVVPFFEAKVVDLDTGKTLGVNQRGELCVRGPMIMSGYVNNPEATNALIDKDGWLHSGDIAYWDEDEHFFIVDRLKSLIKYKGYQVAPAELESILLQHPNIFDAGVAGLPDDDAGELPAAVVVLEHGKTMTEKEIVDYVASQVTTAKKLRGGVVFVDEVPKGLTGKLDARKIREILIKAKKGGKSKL
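Cell-free enzyme assay, 10nM P. pyralis luciferase, luciferin and ATP each at 10uM. Inhibition profiled over a 6-point titration, read as luminescence.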
3T3 cytotox = cytotoxic compounds in NIH 3T3 cells; Potency, µM (doses to about 96.7 µM), without a hit: at the highest dose activity change, negative = cytotoxicity, usual class: inhibitors; AID 1345082; 94,000 tested, 4.3% active; NIH 3T3 viability, CellTiter-Glo ATP luminescence, 48-72 h; also: % is scaled to controls: 0 for no effect and ±100 for the full control effect; nearly all actives have a fitted effect of over 55% in size
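Cytotoxicity is measured as loss of cellular ATP: NIH 3T3 cells (400/well) are exposed to compound for 48 or 72 hr at 37 °C, then CellTiter-Glo luminescence is imaged after 10 min at room temperature.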
NPR1 antag = antagonists of human natriuretic peptide receptor Npr1 | Potency, µM (highest dose often 46.3 µM), inactives show at the top dose activity change, negative = inhibition, usual class: inhibitors | HEK293 hNpr1 GloSensor cGMP, ANP-stimulated luminescence | 76,000 tested, 1.6% active; calls by dose curve; also: % is scaled to controls: 0 for no effect and ±100 for the full control effect; nearly all actives have a fitted effect of over 60% in size
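HEK293 cells stably expressing human Npr1 and cGMP GloSensor pGS-40F, loaded 2 h with 2% GloSensor reagent, given compound 30 min at room temperature. Luminescence read before and 20 min after 0.1 nM hNppA.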
GPT2 inhibitor = GPT2 alanine aminotransferase inhibition; Q8TD30; Recombinant GPT2, coupled pyruvate oxidase/HRP Amplex Red fluorescence; Potency, µM (titrated, usually from 57.7 µM), for the others: at the highest dose activity change, negative = inhibition, hits mostly inhibitors; 100,000 tested, 0.25% active; AID 1671188; also: % is scaled to controls: 0 for no effect and ±100 for the full control effect; nearly all actives have a fitted effect of over 60% in size
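Fluorescence read-out: pyruvate from GPT2 turnover coupled to pyruvate oxidase, HRP and Amplex Red (0.2mM ThPP, 0.2U/mL PO and HRP, 50uM Amplex final). Substrates 250uM a-KG, 2mM L-alanine; enzyme 10ng/uL; 30 min RT.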
HEK cytotox = HEK 293 cell cytotoxicity; HEK 293 viability, ATP luminescence (CellTiter-Glo), 48-72 h; Potency, µM (top dose mostly 115 µM), for inactives: at the top dose activity change, negative = cytotoxicity, actives largely listed as inhibitors; 94,000 tested, 6.6% active; AID 1345083; also: % is scaled to controls: 0 for no effect and ±100 for the full control effect; nearly all actives have a fitted effect of over 60% in size
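HEK 293 cells seeded at 250 cells/well were exposed to compound for 48 or 72 hr at 37 degree Celsius. Viability taken as ATP content by CellTiter-Glo luminescence.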
NPR1 antag cnf = hNpr1 antagonism, confirmation assay; 1,400 tested, 76% active; HEK293 hNpr1 cGMP GloSensor luminescence, ANP-stimulated; AID 1347044; Potency, µM (top dose mostly 57.6 µM), for the others: top-dose activity change, negative = inhibition, hits mostly inhibitors; shares compounds with NPR1 antag; calls by dose curve; also: nearly all actives have a fitted effect of over 70% in size
Npr2 selectivity = selectivity test of Npr1 antagonists against human Npr2. shares compounds with NPR1 antag. HEK293 hNpr2 GloSensor cGMP luminescence, CNP-stimulated. Potency, µM (doses to about 57.6 µM), for inactives: at the top dose activity change, negative = inhibition, most hits filed as inhibitors. 1,400 tested, 67% active; calls by dose curve; also: nearly all actives have a fitted effect of over 70% in size
FLuc inh counter = FLuc enzyme inhibition, Npr1 counter-screen | shares compounds with NPR1 antag | purified FLuc enzyme, luminescence, Km substrate | Potency, µM (titrated, usually from 57.6 µM), for inactives: at the top dose activity change, negative = inhibition, usual class: inhibitors | 1,400 tested, 0.7% active | AID 1347047; also: series mostly up to about 58 µM; 0% is about no effect
GloSensor ctrl = reduces cGMP signal in GloSensor control cells; shares compounds with NPR1 antag; HEK293 GloSensor cGMP, SNP-stimulated, luminescence; Potency, µM (titrated, usually from 57.6 µM), without a hit: at the top dose activity change, negative = inhibition, most hits filed as inhibitors; 1,400 tested, 69% active; AID 1347051; calls by dose curve; also: % is scaled to controls: 0 for no effect and ±100 for the full control effect; nearly all actives have a fitted effect of over 70% in size
An asterisk follows results filed as active; i = inactive; ? = inconclusive; . = no result shown; [ ] = remark or other dose. Shown are actives, neighbours in structure and some others; about 10% of the full set was active somewhere. Unless noted, calls follow the shape of the dose curve; as a rule, active = well fitted curve in the direction sought with a large enough effect; inconclusive = small, poorly fitted or top-dose-only effect, or another doubt; inactive = no such curve, though single readings can be large; an effect the other way counts as inactive or inconclusive. Potency is read from the fitted curve at half-maximal effect.

SMILES | Luciferase inh | 3T3 cytotox | NPR1 antag | GPT2 inhibitor | HEK cytotox | NPR1 antag cnf | Npr2 selectivity | FLuc inh counter | GloSensor ctrl
OC1(c2nc(Nc3ccc(Cl)c(C(F)(F)F)c3)n[nH]2)CCOCC1 | i | ? | -23.5%[70.6 µM] | 0.7%[88.5 µM] | ? | . | . | . | .
C[C@@H]1C(=O)O[C@H]2[C@H]1CC[C@@]1(C)Cc3sc(NC(=O)c4ccc(N(C)C)cc4)nc3[C@@H](C)[C@H]21 | i | 31.6µM* | 8.91µM* | -2.4% | ? | 13.7µM* | ? | -1.2% | 10.9µM*
O=C(Nc1ccc(Cl)cc1)c1nc2c(o1)CCN(Cc1ccc3c(c1)CCO3)CC2 | i | ? | 5.01µM* | ? | ? | 6.27µM* | 11.1µM* | 1.6%[86.2 µM] | 8.86µM*
COc1ccc(CN2CC(C(C)(C)C)Oc3nc(C)ccc3C2=O)cc1 (centres undefined) | . | ? | . | -4.9%[27.3 µM] | -18.7%[57.5 µM] | . | . | . | .
CN1CCN(c2cc(=O)c3ccnc(-c4ccc(CO)cc4)c3o2)CC1 | i | ? | 5.1%[70.6 µM] | -5.5%[88.5 µM] | i | . | . | . | .
Cc1ccc(C(=O)N2CCN(C(=O)c3nnn4c3COC(c3ccc(Cl)cc3)C4)CC2)c(C)c1 (centres undefined) | i | ? | ? | 0.6% | ? | 21.7µM* | 24.3µM* | 1.8% | 21.7µM*
COCc1nc(-c2ccc(OC3CN(S(=O)(=O)c4ccccc4C)C3)cc2)no1 | i | ? | 11.2µM* | -19.3% | 14.1µM* | 12.2µM* | 19.3µM* | 1.2% | 15.3µM*
Cc1cccc(CNC(=O)CCC2CCN(S(=O)(=O)c3ccccc3)CC2)c1 | i | -26.8% | -5.5% | -8.6% | ? | . | . | . | .
O=C1Nc2ccccc2CN(CC2CCCCC2)C12CCNCC2 | . | ? | . | -9.6% | 35.5µM* | 19.3µM* | 6.11µM* | 2.9% | -21.3%
COc1ccc(C2Cn3nnc(C(=O)N4CCN(C(=O)c5sccc5C)CC4)c3CO2)cc1 (centres undefined) | i | -8.0% | ? | i | ? | 21.7µM* | 27.3µM* | 0.9% | 21.7µM*
Nc1ncc(C(=O)N[C@@H]2CC[C@@H](N)C2)c(-c2ccccc2)n1 | i | i | 7.4% | 4.6% | -6.2% | . | . | . | .
O=C(Nc1cccc(-c2nnc3n2CCCC3)c1)c1ccncc1 | i | i | 1.6% | i | 2.7% | . | . | . | .
O=C(Cc1ccccc1F)N1CC(Oc2ccc(-c3noc(-c4cccnc4)n3)cc2)C1 | i | -1.9% | -28.9% | -11.8% | -43.3% | 21.7µM* | 21.7µM* | -14.2% | 21.7µM*
Cc1ccc(CNC(=O)N2CCC(Oc3ccc(-c4noc(C)n4)cc3)C2)cc1 (centres undefined) | i | ? | 20µM* | -5.8% | ? | ? | -28.2% | -16.9% | -18.2%
Cc1ccc(C(C)NC(=O)CN2C(=O)C3(CCNCC3)Nc3ccccc32)cc1 (centres undefined) | i | -1.3% | -1.2% | -17.8% | -11.6% | . | . | . | .
Cn1ccnc1CNC(=O)C[C@@H]1C[C@H]2O[C@H](CNC3Cc4ccccc4C3)[C@@H](O)[C@H]2O1 | i | 0.7%[174 µM] | 0.9%[70.6 µM] | -4.0%[88.5 µM] | i | . | . | . | .
CC(C)NC(=O)CCc1nnc(-c2cccc(OC(C)C)c2)[nH]c1=O | i | -20.5% | -6.0% | i | -2.6% | . | . | . | .
OCc1ccc(-c2cc3c(ccn3Cc3cccnc3)c(C3=CCOCC3)n2)cc1 | i | ? | 3.4%[70.6 µM] | 4.6%[88.5 µM] | ? | . | . | . | .
CCOc1ccccc1C(=O)N1CCC(Cc2nc(-c3ccc(OC)cc3)no2)CC1 | i | ? | 11.2µM* | i | ? | 24.3µM* | 21.7µM* | 0.9% | 24.3µM*
O=C(NCc1cccs1)c1csc(N2CCN(c3ccccc3F)CC2)n1 | i | ? | -27.6% | i | ? | ? | ? | -2.2% | ?
COc1nccc(N2CCC(CC(=O)NCc3ccc(F)c(Cl)c3)CC2)n1 | i | ? | 11.2µM* | -9.6% | ? | 24.3µM* | 21.7µM* | 2.6% | 24.3µM*
COc1ccc(C(=O)Nc2ccc(-c3noc([C@@H]4CCCN4Cc4ccccc4C)n3)cn2)cc1 | i | -49.7% | 10µM* | -13.3% | ? | 7.69µM* | 12.2µM* | -16.0% | 9.68µM*
CCCCc1ncc(CN2CCC(Oc3ccc(C(=O)NCCOC)cc3Cl)CC2)[nH]1 | i | -27.3% | 6.0% | i | -19.1% | . | . | . | .
Cc1ccccc1-c1cnc2[nH]cc(CC(=O)NCc3ccco3)c2c1 | i | ? | 31.6µM* | -4.9%[88.5 µM] | 70.8µM* | 35.3µM* | 31.4µM* | 1.1%[86.2 µM] | 25µM*
O=C1NC2(CCCN(Cc3cncs3)C2)Oc2ccccc21 (centres undefined) | i | -10.8%[138 µM] | 20.2%[70.6 µM] | ? | i | . | . | . | .
SMILES | Luciferase inh | 3T3 cytotox | NPR1 antag | GPT2 inhibitor | HEK cytotox | NPR1 antag cnf | Npr2 selectivity | FLuc inh counter | GloSensor ctrl
COc1ncccc1-c1cc2c(nc1-c1ccccc1)nc(C(=O)NCCN(C)C)n2C | i | ? | -15.0%[70.6 µM] | 1.5%[88.5 µM] | ? | . | . | . | .
CCc1nnc([C@@H]2CC(F)(F)CN2C(=O)c2occc2C)o1 | i | -16.0% | -0.2% | -9.8% | 1.4% | . | . | . | .
O=C(c1cc(F)ccc1F)N1CCC(Cc2nc(-c3ccccc3)no2)CC1 | i | ? | 5.62µM* | i | ? | 7.69µM* | 9.68µM* | -14.7% | 8.62µM*
CCc1noc(CC2CCOC3(CCN(S(=O)(=O)c4ccc(Cl)cc4)CC3)C2)n1 (centres undefined) | i | ? | ? | 3.3% | ? | . | . | . | .
Cc1cn2nc(C(=O)N3CCC(NC(=O)c4ccc5ccccc5n4)CC3)cc2c(=O)[nH]1 | i | ? | 14.2% | 3.4% | ? | . | . | . | .
CC(=O)NCC1CCCN(Cc2ccc(-c3ccccc3C#N)o2)C1 (centres undefined) | i | -25.6% | -22.0% | i | -21.3% | ? | ? | -1.2% | 8.1%
COc1ccc(NC(=O)NC[C@H]2O[C@@H]3C[C@@H](CC(=O)NC(C)C)O[C@@H]3[C@@H]2O)cc1 | i | 1.5%[174 µM] | 0.7%[70.6 µM] | i | i | . | . | . | .
Cc1ccc(OCC(=O)c2ccc3c(c2)N(CCCC(=O)NC2CCCCC2)C(=O)CO3)cc1C | i | ? | 3.8% | -4.8% | ? | . | . | . | .

Screening results: PubChem BioAssay, National Center for Advancing Translational Sciences (NCATS)
